Compound activity as filed in PubChem BioAssay.
Sampled rows, rich in hits. Any-hit rate of the full collection: about 1.7%.
RecA splice inh: inhibitors of M. tuberculosis RecA intein splicing; cell-free RecA intein splicing, fluorescence; inhibition, % (test concentration not listed); hit rate 0.75% among 290,000; AID 2221; in the data active means inhibition above about 30%
Target sequence (P9WHJ3 whole entry, looked up, canonical isoform): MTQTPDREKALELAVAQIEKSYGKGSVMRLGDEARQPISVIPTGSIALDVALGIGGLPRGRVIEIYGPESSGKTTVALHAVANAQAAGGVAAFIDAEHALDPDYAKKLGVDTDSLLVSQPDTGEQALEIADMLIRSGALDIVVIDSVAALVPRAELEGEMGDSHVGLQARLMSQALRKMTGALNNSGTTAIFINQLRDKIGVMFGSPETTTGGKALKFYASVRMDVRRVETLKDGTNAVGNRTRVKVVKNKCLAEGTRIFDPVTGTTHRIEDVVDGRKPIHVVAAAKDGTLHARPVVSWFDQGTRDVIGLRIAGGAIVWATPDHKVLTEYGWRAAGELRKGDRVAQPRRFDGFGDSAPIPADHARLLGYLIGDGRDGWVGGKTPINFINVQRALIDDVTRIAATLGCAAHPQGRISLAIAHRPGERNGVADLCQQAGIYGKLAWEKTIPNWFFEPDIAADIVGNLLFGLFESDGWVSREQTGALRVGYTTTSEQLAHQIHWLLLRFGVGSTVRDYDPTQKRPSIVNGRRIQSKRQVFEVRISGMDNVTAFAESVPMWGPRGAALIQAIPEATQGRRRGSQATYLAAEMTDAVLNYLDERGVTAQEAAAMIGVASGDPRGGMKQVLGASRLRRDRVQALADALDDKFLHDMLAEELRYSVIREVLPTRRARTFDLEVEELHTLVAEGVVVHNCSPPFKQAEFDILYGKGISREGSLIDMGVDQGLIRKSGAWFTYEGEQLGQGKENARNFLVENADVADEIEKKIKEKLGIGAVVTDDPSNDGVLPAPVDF
Mtb betalactam: beta-lactam sensitization of Mtb H37Rv; M. tuberculosis H37Rv growth with meropenem, percent inhibition; inhibition, % at 25 µM; hit rate 0.27% among 330,000; AID 434955; call rule not given here;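 further: growth measured after seven days incubation then overnight dye step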
Mtb hypoxia inh: reduces hypoxia-regulated biosensor signal in M. tuberculosis; M. tuberculosis hypoxia-regulated fluorescent reporter, fluorescence; fluorescence inhibition, % (concentration not given with the values); hit rate 0.1% among 300,000; in the data active means fluorescence inhibition mostly above about 23%, no sharp cut-off; inactive means mostly below about 17%
CCHF vOTU inh: CCHFV vOTU protease inhibition | Pep-AMC fluorescence | inhibition, % at 11.5 µM | hit rate 0.55% among 370,000; in the data active means inhibition above about 30%
PfHsp40 rescue: rescue of PfHsp40-mediated yeast toxicity. hit rate 0.68% among 340,000. growth rescue, % at 12.5 µM. S. cerevisiae expressing PfHsp40, growth rescue, ATP luminescence; in the data active means growth rescue above about 28%, passing the limit was not always enough;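 further: yeast W303a lacking pdr1 and pdr3 grown in galactose medium; growth measured after three days at 30 °C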
Hits are given with their value; . = inactive; / = no result shown; ! = not active in a repeat.

SMILES | RecA splice inh | Mtb betalactam | Mtb hypoxia inh | CCHF vOTU inh | PfHsp40 rescue
COc1cccc(/C=C2/SC(=S)N(CC(=O)NNC(=O)c3ccccc3O)C2=O)c1 | . | . | . | . | 154.8
COc1ccc(CNc2ncnc3sccc23)cc1 | . | . | . | . | 865
Cc1ccc2nc(Cl)c3nnnn3c2c1 | 79 | . | / | / | 85
O=C(OCC(=O)c1ccc(Cl)cc1Cl)c1ccccn1 | / | . | 30 | . | .
CC(C)(c1cc(Br)c(O)c(Br)c1)c1cc(Br)c(O)c(Br)c1 | / | . | / | . | 331
O=c1c(Cl)c(NCCCO)cnn1-c1nc2ccccc2[nH]1 | 43.9 | . | / | . | .
Cc1ccc(F)c(S(=O)(=O)NC(=O)C2(C)CCN2C(=O)C2(c3ccc(Cl)cc3)CCC2)c1 (stereo unspecified) | / | / | / | . | /
CN(C)Cc1c(C(C)(C)O)[nH]c2ccc(C(F)(F)F)cc12 | / | . | . | . | .
O=C(CCl)N1c2ccccc2SCC1c1ccccc1 (stereo unspecified) | . | . | / | . | .
CCCSc1ccc(C2C3C(=O)N(C)C(=O)C3[C@]3(C(=O)OC)CCCCN23)cc1OC (stereo partly specified) | / | / | . | / | /
Cc1cccc(C2CC(c3ccccc3)Nc3nc(N)nn32)c1 (stereo unspecified) | . | . | / | . | 48
COc1ccc(C(C)=NNC(=S)NCc2ccco2)cc1 | / | / | . | / | /
Cc1ccc(C2CC=C(C(=O)O)CN2S(=O)(=O)c2ccc(C)cc2)cc1 (stereo unspecified) | / | / | . | / | /
Cc1ccc(-c2csc(NC(=O)c3ccccc3F)c2C(=O)O)cc1 | . | . | . | . | 33.9
O=c1oc2ccccc2c(O)c1/C=C1\C=Nc2ccccc21 | . | . | . | . | 110
Oc1ccc(C=NNc2cc(N3CCOCC3)nc(N3CCOCC3)n2)c(O)c1 | / | / | . | / | /
O=C(OCC(=O)C12CC3CC(CC(C3)C1)C2)c1ccc(CO)cc1 | / | . | 25 | . | .
C[C@@H]1Cc2c(O)c(O)cc(O)c2C(=O)O1 | . | . | / | / | .
CC[C@]12C(=O)N(C)CC(C3C(=O)N(Cc4ccccc4)C(=O)C31)N2C(=O)c1ccc(C(C)(C)C)cc1 (stereo partly specified) | / | / | . | / | /
Cc1ccsc1C=NNC(=O)c1cccc(S(=O)(=O)Nc2ccccc2Cl)c1 | / | / | . | / | /
O=C1NN(c2ccccc2)C(=O)/C1=C/c1ccc(-c2ccc(C(=O)O)cc2)o1 | . | . | . | . | .
CCCCc1ccc(/C=C2\C(=O)c3ccccc3C(O)=C2C(=O)OCC)cc1 | 35 | . | / | / | /
COc1ccc2[nH]c(C)c(C(=O)CN3CCN(C/C=C/c4ccccc4)CC3)c2c1 | . | . | . | 31 | .
COc1cc(C=NNC(=O)CC2(C)OCCO2)cc(Br)c1O | / | / | . | / | /
C=CCC[C@H](Cc1ccc(F)cc1)C(=O)OC[C@H](Cc1c[nH]c2ccccc12)NC(=O)[C@H](CC=C)CC(=O)NCCO | / | . | / | . | 32
SMILES | RecA splice inh | Mtb betalactam | Mtb hypoxia inh | CCHF vOTU inh | PfHsp40 rescue
Cc1ccc(NC(=S)Nc2cccc3cnccc23)cc1 | . | . | . | . | .
Cn1c(COc2ccc3ccccc3c2)nnc1SCC(=O)OC1CCCCC1 | . | . | . | . | 49.0
CCCCCCSc1ccc(-c2nc3cnccn3c2NCCCC)cc1 | / | . | / | . | 36.6
O=C1CC(c2ccccc2)c2ccccc21 (stereo unspecified) | . | . | . | . | .
CCCc1c(C(=O)NN=Cc2ccc(C)s2)nnn1-c1nonc1N | / | / | . | / | /
CCn1nc(-c2ccccc2)nc2c(=O)n(C)c(=O)nc1-2 | 95 | . | . | / | .
CC(C)c1[nH]nc2c1C(Cc1ccccc1)C(C#N)=C(N)O2 (stereo unspecified) | 53.0 | . | . | . | .
CCNC(=O)COc1ccc(C=NNC(=O)c2cccnc2)cc1OC | / | / | . | / | /
O=[N+]([O-])c1ccc(O)c(/C=N/Nc2ccccn2)c1 | . | . | / | . | 308
Cc1cc(C)c(S(=O)(=O)N2CCC(C(=O)NCc3ccc(Cl)cc3Cl)CC2)c(C)c1 | . | . | . | . | 38.4
Cc1nn(-c2ccccc2)c(Cl)c1/C=C1\SC(=S)NC1=O | . | . | . | . | .
COc1ccc(-c2sc3ccc(OC)cc3c2C#Cc2cncn2C)cc1 | / | . | / | . | .
COc1ccc(NC(=O)/C(C#N)=C\c2ccc(-c3cccc(C(=O)O)c3C)o2)cc1 | . | . | . | . | .
CN(C)c1ccc(-n2cccc2/C=C/[N+](=O)[O-])cc1 | . | . | / | . | 230
O=c1c(O)c(-c2ccccc2)oc2ccccc12 | / | / | / | . | 219
Cc1ccc(C(=O)N2CCN3C(=O)c4ccccc4C23c2ccc(Cl)cc2)cc1 (stereo unspecified) | . | . | / | . | .
CN(C)C1=NCC(Cc2ccccc2)N1CCc1ccc(F)cc1 (stereo unspecified) | / | / | . | / | /
O=C(Oc1ccc2ccccc2c1)c1ccco1 | 35 | . | . | . | .
O=C(O)CCN1C(=O)/C(=C\c2cccc(OCC(=O)Nc3ccc(Cl)cc3)c2)SC1=S | . | . | . | . | .
Cc1noc(C)c1NC(=O)N(C)CC1Oc2ccc(NS(=O)(=O)c3cccs3)cc2C(=O)N(C(C)CO)CC1C (stereo unspecified) | / | / | . | / | /
C[C@@H]1CCCCCCCCC(=O)OCCN[C@H](C)CCCCCCCCC(=O)OCCN[C@H](C)CCCCCCCCC(=O)OCCN1 | / | . | / | / | 41
CCCc1[nH]nc2c1C(Cc1ccccc1)C(C#N)=C(N)O2 (stereo unspecified) | . | . | . | . | .
CC(CNC(=O)COc1ccccc1)OC(=O)Nc1ccc(Cl)c(Cl)c1 (stereo unspecified) | . | . | . | . | 200
O=C(CCl)c1ccc2c(c1)CCN2C(=O)C1CC1 | 60 | . | / | / | /
Cc1ccc(-c2nnnn2-c2ccc(C)cc2)cc1 | . | . | . | . | .
SMILES | RecA splice inh | Mtb betalactam | Mtb hypoxia inh | CCHF vOTU inh | PfHsp40 rescue
CC(=O)Nc1cc(OC(C)=O)c2nonc2c1OC(C)=O | / | . | . | 101 | .
CCOC(=O)c1c(NC(=O)CN2C(=O)N(C)C3(CCCCC3)C2=O)sc(C(=O)N(C)C)c1C | / | / | 24.7 | . | .
CC[C@H](C)C(=O)O[C@H]1C[C@@H](C)C=C2C=C[C@H](C)[C@H](CC[C@@H]3C[C@@H](O)CC(=O)O3)[C@H]21 | . | . | . | . | 69.0!
CCOc1cc(C=NN2CCOCC2)ccc1OCc1ccc(C(=O)OC)o1 | / | / | . | / | /
COc1ccc(C2CC=C(C(=O)O)C(c3ccc(Cl)cc3)N2S(=O)(=O)c2ccc(C)cc2)cc1OC (stereo unspecified) | / | / | . | / | /
Cc1[nH]c2ccccc2c1C=NNC(=O)c1cccs1 | / | / | . | / | /
O=C1NC(=S)N(C2CC2)C(=O)/C1=C/c1ccc2c(c1)CCN2CCCCl | . | . | . | . | 63.3
O=C(NCCCN1CCOCC1)c1ccc2ccccc2c1 | . | . | . | . | .
O=C(Nc1nc(-c2ccccn2)cs1)c1ccc(Cl)s1 | . | . | / | . | .
O=c1c(O)cccc2cc(O)c(O)c(O)c12 | . | . | . | . | 626.7
Nc1c(-c2ccccc2)c(CSc2nc3ccccc3[nH]2)nn1-c1ccc(Cl)cc1 | . | . | . | . | .
